What all share (assay): NCI-60 one-dose screen, 48 h (100 = growth as untreated, 0 = no growth, -100 = all killed)
One experiment relates to SK-MEL-2 melanoma. Particulars: 10 µM unless noted.
In another experiment the test system is EKVX NSCLC. Particulars: 10 µM unless noted.
The next experiment relates to SN12C renal. Particulars: 10 µM unless noted.
The subject of the next experiment is UO-31 renal. The following applies: 10 µM unless noted.
Another experiment relates to TK-10 renal. Particulars: 10 µM unless noted.
The subject of the next experiment is ACHN renal. The following applies: 10 µM unless noted.
Another experiment deals with CAKI-1 renal. The following applies: 10 µM unless noted.
In another experiment the test system is A498 renal. Particulars: 10 µM.
Another experiment deals with HL-60(TB) leukemia. The following applies: 10 µM unless noted.
A further experiment relates to CCRF-CEM leukemia. Particulars: 10 µM unless noted.
In a further experiment the test system is MOLT-4 leukemia. The following applies: 10 µM unless noted.
A further experiment has as its system SR leukemia. The following applies: 10 µM unless noted.
Another experiment relates to RPMI-8226 leukemia. Particulars: 10 µM unless noted.
Another experiment concerns OVCAR-8 ovarian. The following applies: 10 µM unless noted.
The next experiment has as its system OVCAR-5 ovarian. The following applies: 10 µM unless noted.
Another experiment relates to OVCAR-4 ovarian. Particulars: 10 µM unless noted.
The test system of a further experiment is SK-OV-3 ovarian. The following applies: 10 µM unless noted.
Another experiment deals with IGROV1 ovarian. Particulars: 10 µM unless noted.
Another experiment concerns OVCAR-3 ovarian. The following applies: 10 µM unless noted.
For another experiment, the system named is HS 578T breast. The following applies: 10 µM unless noted.

About 83,000 compounds went through this panel and 20% of them were active in at least one assay; those are over-represented in the sample as a whole.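 Activity criterion: percent growth below 10, measured after cells in 96-well plates were exposed to a single compound concentration for 48 hours.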 Values without a mark were called inactive. The source made the active and inactive calls.

As for `COc1cccc(C=NC(Cc2cnc[nH]2)C(=O)O)c1O` (centres undefined), the growth with SK-MEL-2 melanoma was 70%; in the experiment on EKVX NSCLC, 102%; in the experiment on SN12C renal, 97.5%; in the experiment on UO-31 renal, 84.1%; in the experiment on TK-10 renal, 139%; in the experiment on ACHN renal, 97.8%. The growth in the experiment on CAKI-1 renal was 86.5%; in the experiment with A498 renal, 98.2%; with HL-60(TB) leukemia it was 189%; in the experiment with CCRF-CEM leukemia, 69.6%; in the experiment with MOLT-4 leukemia it was 120%; in the experiment with SR leukemia, 132%. In addition, the growth in the experiment with RPMI-8226 leukemia is 48.1%; in the experiment with OVCAR-8 ovarian, 81.1%; in the experiment on OVCAR-5 ovarian, 85.5%; in the experiment on OVCAR-4 ovarian, 95.9%; with SK-OV-3 ovarian, 102%; in the experiment with IGROV1 ovarian it was 64.8%. Besides, the growth in the experiment on OVCAR-3 ovarian was 102%.
For `O=C(O)C1C(C(=O)O)C2(Cl)C(Cl)=C(Cl)C1(Cl)C2(Cl)Cl.[Hg]` (centres undefined), the growth in the experiment with SK-MEL-2 melanoma was 102%; in the experiment with EKVX NSCLC, 102%; in the experiment with SN12C renal it was 87.4%; in the experiment with UO-31 renal, 111%; with TK-10 renal, 144%; in the experiment with ACHN renal, 99%. Further, the growth in the experiment with CAKI-1 renal is 101%; in the experiment with A498 renal it was 149%; with HL-60(TB) leukemia, 68.9%; in the experiment on CCRF-CEM leukemia, 71.8%; in the experiment on MOLT-4 leukemia, 72.6%; in the experiment with SR leukemia, 60.6%. Also, the growth in the experiment on RPMI-8226 leukemia was 84%; with OVCAR-8 ovarian, 106%; in the experiment on OVCAR-5 ovarian it was 106%; in the experiment with OVCAR-4 ovarian it was 108%; in the experiment on SK-OV-3 ovarian it was 120%; in the experiment with IGROV1 ovarian, 74.8%. Also, the growth in the experiment with OVCAR-3 ovarian was 39.8%; in the experiment on HS 578T breast, 102%.
As for `C=CC[Se]C(=O)c1ccccc1OC(C)=O`, the growth in the experiment on SK-MEL-2 melanoma is 37.2%; in the experiment on EKVX NSCLC, -30.8% (active); in the experiment with SN12C renal it was -18.4% (active); with UO-31 renal, -53.5% (active); with TK-10 renal, 12.5%; in the experiment with ACHN renal it was -26.6% (active). The growth was -9.51% (active) with CAKI-1 renal; -3.97% (active) in the experiment on A498 renal; -45.7% (active) with HL-60(TB) leukemia; 5.37% (active) with CCRF-CEM leukemia; 14.7% in the experiment on MOLT-4 leukemia; 6.08% (active) in the experiment with SR leukemia. Further, the growth in the experiment with RPMI-8226 leukemia was -22.8% (active); in the experiment with OVCAR-8 ovarian, -12.8% (active); in the experiment on OVCAR-5 ovarian, -32.1% (active); in the experiment with OVCAR-4 ovarian it was -36% (active); in the experiment with SK-OV-3 ovarian, -28.8% (active); with IGROV1 ovarian, 18.1%. Further, the results for the growth in the experiment on OVCAR-3 ovarian and in the experiment with HS 578T breast were 2.36% (active) and -8.17% (active), respectively.
Take `CC(C)(N)Cc1ccccc1`: the growth in the experiment on SK-MEL-2 melanoma was 108%; in the experiment on EKVX NSCLC it was 99.1%; in the experiment with SN12C renal, 108%; in the experiment on UO-31 renal, 84.7%; with TK-10 renal it was 96.5%; with ACHN renal it was 106%. In addition, the growth in the experiment on CAKI-1 renal is 97.6%; in the experiment on A498 renal, 111%; in the experiment on HL-60(TB) leukemia, 94.9%; in the experiment on CCRF-CEM leukemia, 100%; in the experiment on MOLT-4 leukemia it was 103%; in the experiment with SR leukemia, 100%. In addition, the growth with RPMI-8226 leukemia was 99.9%; in the experiment with OVCAR-8 ovarian it was 106%; in the experiment on OVCAR-5 ovarian it was 109%; in the experiment on OVCAR-4 ovarian it was 112%; in the experiment on SK-OV-3 ovarian, 106%; with IGROV1 ovarian, 106%. Besides, the values for the growth in the experiment on OVCAR-3 ovarian and in the experiment on HS 578T breast were 112% and 96.6%, respectively.
With `CN1C(=O)C23CC4(C56CC78SSC(CO)(C(=O)N7C5Nc5ccccc56)N(C)C8=O)c5ccccc5NC4N2C(=O)C1(CO)SS3` (centres undefined), the growth in the experiment with SK-MEL-2 melanoma is -84.6% (active); in the experiment with EKVX NSCLC, -62.3% (active); in the experiment on SN12C renal, -100% (active); with UO-31 renal it was -100% (active); in the experiment with TK-10 renal, -90.2% (active); in the experiment on ACHN renal it was -100% (active). Also, the growth is -98.7% (active) in the experiment on CAKI-1 renal; -98.9% (active) with A498 renal; -63.1% (active) with HL-60(TB) leukemia; -11.2% (active) in the experiment with CCRF-CEM leukemia; -62.2% (active) with MOLT-4 leukemia; -75.8% (active) in the experiment on SR leukemia. In addition, the growth is -25.8% (active) in the experiment with RPMI-8226 leukemia; -94.7% (active) with OVCAR-8 ovarian; -77.7% (active) with OVCAR-5 ovarian; -94.5% (active) in the experiment on OVCAR-4 ovarian; -98.6% (active) with SK-OV-3 ovarian; -100% (active) with IGROV1 ovarian. For the same molecule, the growth in the experiment with OVCAR-3 ovarian is -97.8% (active); in the experiment with HS 578T breast, -54.5% (active).
Turning to `CC[C@]12C=CCN3CC[C@@]4(c5ccc(OC)cc5N(C)[C@H]4[C@@](O)(C(=O)OC)[C@@H]1OC(=O)CCCC[P+](c1ccccc1)(c1ccccc1)c1ccccc1)[C@@H]32`, the growth is -41.6% (active) in the experiment on SK-MEL-2 melanoma; 56.1% in the experiment with EKVX NSCLC; 4.56% (active) in the experiment on SN12C renal; 81.9% with UO-31 renal; 48.6% in the experiment on TK-10 renal; 93.1% in the experiment on ACHN renal. In addition, the growth was 85.9% in the experiment on CAKI-1 renal; 52.2% with A498 renal; -63.5% (active) in the experiment with HL-60(TB) leukemia; 15.6% in the experiment with CCRF-CEM leukemia; 5.66% (active) in the experiment on MOLT-4 leukemia; 17.9% with SR leukemia. Besides, the growth in the experiment on RPMI-8226 leukemia is 15.4%; in the experiment on OVCAR-8 ovarian it was 18.6%; in the experiment with OVCAR-5 ovarian, 23.8%; with OVCAR-4 ovarian, 5.22% (active); in the experiment with SK-OV-3 ovarian, -2.96% (active); in the experiment on IGROV1 ovarian it was -36.4% (active). The growth in the experiment with OVCAR-3 ovarian is -0.293% (active); with HS 578T breast it was 9.79% (active).
Consider `Cc1sc2c(c1C)C(c1ccc(Cl)cc1)=N[C@@H](CC(=O)OC(C)(C)C)c1nnc(C)n1-2`, for which the growth in the experiment with SK-MEL-2 melanoma was 48.8%; in the experiment on EKVX NSCLC, 42.2%; with SN12C renal it was 49.5%; in the experiment with UO-31 renal it was 13.4%; in the experiment with TK-10 renal, 22.5%; in the experiment on ACHN renal, 31.1%. Also, the growth was 21.6% in the experiment on CAKI-1 renal; -11.8% (active) with A498 renal; 4.3% (active) in the experiment on HL-60(TB) leukemia; 38.7% in the experiment with CCRF-CEM leukemia; 48.3% in the experiment with MOLT-4 leukemia; 19.2% in the experiment on SR leukemia. Also, the growth in the experiment on RPMI-8226 leukemia was 23.5%; in the experiment on OVCAR-8 ovarian, 53%; in the experiment with OVCAR-5 ovarian it was 45.4%; with OVCAR-4 ovarian it was 42.6%; in the experiment on SK-OV-3 ovarian it was 39.3%; with IGROV1 ovarian it was 31.4%. Besides, the growth in the experiment on OVCAR-3 ovarian is 20%; in the experiment with HS 578T breast, -4.04% (active).
